Test results: PubChem BioAssay (EPA / NIEHS)
Several values for one entry are separate records, joined by “and”; a condition that tells them apart may be missing. Equal entries are not always repeated. Inconclusive results are not listed. More than one record can exist for a structure, and the calls need not agree. Activity calls are given as the source filed them. The calls were made as follows, unless noted: active = hit-call score of the fitted dose curve at least 0.9, where 1 is the maximum; inconclusive = response in the unintended direction; inactive = score below 0.9.

These compounds were tested against Peroxisome proliferator-activated receptor gamma (Homo sapiens) (UniProt P37231) (assay: NVS_NR_hPPARg: NovaScreen (NVS) Nuclear Receptor Binding Assay for human Peroxisome Proliferator-activated Receptor gamma (PPARg) (AID 2283370)).
Procedure, shortened: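 Chemicals were tested first in duplicate at 25 uM, then in concentration series if active. Binding to cell-free PPARg protein was measured by fluorescence polarization after 2 h, with loss of signal scored against DMSO.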

Chain of Peroxisome proliferator-activated receptor gamma (Homo sapiens) (P37231 whole entry, looked up): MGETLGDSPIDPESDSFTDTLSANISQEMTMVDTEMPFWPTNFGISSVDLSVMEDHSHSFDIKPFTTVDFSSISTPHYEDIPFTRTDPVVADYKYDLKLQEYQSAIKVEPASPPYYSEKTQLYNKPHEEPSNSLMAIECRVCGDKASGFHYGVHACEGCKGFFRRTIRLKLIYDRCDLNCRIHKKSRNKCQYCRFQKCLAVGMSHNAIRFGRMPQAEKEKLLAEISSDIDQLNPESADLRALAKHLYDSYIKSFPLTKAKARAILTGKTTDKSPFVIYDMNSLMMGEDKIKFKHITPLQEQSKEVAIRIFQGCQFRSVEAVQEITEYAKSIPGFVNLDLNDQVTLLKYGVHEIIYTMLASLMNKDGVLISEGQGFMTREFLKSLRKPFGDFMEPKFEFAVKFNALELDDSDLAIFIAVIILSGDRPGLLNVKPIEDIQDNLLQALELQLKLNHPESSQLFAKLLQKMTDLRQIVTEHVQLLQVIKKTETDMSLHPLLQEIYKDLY

outcome, inactive:
CC(C)C1=CC2=CC[C@@H]3[C@](C)(CCC[C@@]3(C)C(=O)O)[C@H]2CC1
CCCCCCCCCCOS(=O)(=O)O
C1CN(SSN2CCOCC2)CCO1

AC50, active:
CCN(CCC#N)c1ccc(N=Nc2c(Cl)cc([N+](=O)[O-])cc2Cl)cc1 13.4 µM
CCCCCCCC/C=C\CCCCCCCC(=O)O 25 µM
CCCCCCCCCCOS(=O)(=O)O 15.6 µM
CC(C)c1ccc2c(C(C)C)cc(C(C)C)c(S(=O)(=O)O)c2c1 4.01 µM
CCCCC(CC)CCC(CC(C)C)OS(=O)(=O)O (stereo not drawn) 8.17 µM and 6.89 µM

What follows are compounds tested against human Norepinephrine Transporter (NET), SLC6A2 (gene 6530) (UniProt P23975) (assay: NVS_TR_hNET: NovaScreen (NVS) Transporter Assay for human Norepinephrine Transporter (NET) (AID 2283377);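 also: cell-free membrane protein extracted from CHO cells expressing human NET; displacement of radioligand from human NET seen as loss of scintillation signal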).
Procedure, shortened: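 CHO cell extracts expressing the transporter; tritiated or iodinated tracer displaced competitively; filtration plus scintillation readout at 1 h. Single-point duplicates at 25 uM, concentration series for follow-up; activity = signal drop relative to DMSO.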

Chain of human Norepinephrine Transporter (NET), SLC6A2 (gene 6530) (P23975 whole entry, looked up): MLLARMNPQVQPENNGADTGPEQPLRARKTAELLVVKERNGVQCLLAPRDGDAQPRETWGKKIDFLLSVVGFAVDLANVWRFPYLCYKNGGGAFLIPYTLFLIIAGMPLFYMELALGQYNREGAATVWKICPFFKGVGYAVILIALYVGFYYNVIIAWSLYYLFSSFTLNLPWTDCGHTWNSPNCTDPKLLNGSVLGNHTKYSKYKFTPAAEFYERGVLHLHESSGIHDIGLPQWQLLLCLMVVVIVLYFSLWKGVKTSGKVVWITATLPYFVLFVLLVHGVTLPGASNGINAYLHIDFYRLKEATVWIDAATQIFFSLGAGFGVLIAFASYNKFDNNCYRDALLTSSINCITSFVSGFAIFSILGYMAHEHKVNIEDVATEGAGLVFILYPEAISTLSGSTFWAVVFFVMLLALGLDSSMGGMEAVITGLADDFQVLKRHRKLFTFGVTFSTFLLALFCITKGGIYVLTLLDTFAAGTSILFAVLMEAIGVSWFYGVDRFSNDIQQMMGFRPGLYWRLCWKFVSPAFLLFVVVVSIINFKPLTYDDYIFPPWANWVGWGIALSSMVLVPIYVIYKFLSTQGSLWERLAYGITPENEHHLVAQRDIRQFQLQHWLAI

AC50, active:
COc1ccc2nc(N)sc2c1 9.9 µM
CCCCCCCCCCCCCCCC[N+](C)(C)CC 2.32 µM
c1ccc2c(c1)ccc1ncccc12 7.22 µM

What follows are compounds tested against mouse Estrogen Receptor alpha (Era), Esr1 (gene 13982) (UniProt P19785) (assay: NVS_NR_mERa: NovaScreen (NVS) Nuclear Receptor Binding Assay for mouse Estrogen Receptor alpha (Era) (AID 2283378);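 also: hit means loss of bound radioligand signal relative to DMSO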).
Procedure, shortened: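 Extracted mouse Era incubated with tritiated or iodinated radioligand plus test chemical, 18 h. Bound fraction separated on filters, counted by scintillation. DMSO = negative control/baseline; duplicate single-point at 25 uM, then concentration-response follow-up.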

Chain of mouse Estrogen Receptor alpha (Era), Esr1 (gene 13982) (P19785 whole entry, looked up): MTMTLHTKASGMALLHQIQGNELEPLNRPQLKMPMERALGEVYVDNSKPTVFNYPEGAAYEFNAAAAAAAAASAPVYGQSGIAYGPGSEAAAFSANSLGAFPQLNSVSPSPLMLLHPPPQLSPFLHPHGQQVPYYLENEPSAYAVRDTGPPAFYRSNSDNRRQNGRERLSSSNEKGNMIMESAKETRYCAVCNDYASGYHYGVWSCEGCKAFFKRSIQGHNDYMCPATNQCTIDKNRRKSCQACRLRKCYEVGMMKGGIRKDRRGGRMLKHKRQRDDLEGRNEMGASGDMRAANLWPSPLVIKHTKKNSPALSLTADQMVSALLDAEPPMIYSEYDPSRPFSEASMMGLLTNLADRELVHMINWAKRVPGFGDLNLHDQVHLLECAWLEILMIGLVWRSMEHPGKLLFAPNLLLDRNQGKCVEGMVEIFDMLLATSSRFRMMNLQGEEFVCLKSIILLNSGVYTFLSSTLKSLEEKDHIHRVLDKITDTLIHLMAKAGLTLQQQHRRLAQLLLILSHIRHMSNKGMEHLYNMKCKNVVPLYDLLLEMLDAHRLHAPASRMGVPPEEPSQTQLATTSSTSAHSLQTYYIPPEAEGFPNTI

AC50, active:
CCCCCCCC[N+](C)(CCCCCCCC)CCCCCCCC 0.338 µM
CCCCCCCC/C=C\CCCCCCCC(=O)O 35.8 µM

outcome, inactive:
S=C(NC1CCCCC1)NC1CCCCC1
CC(C)C1=CC2=CC[C@@H]3[C@](C)(CCC[C@@]3(C)C(=O)O)[C@H]2CC1

The compounds below were run against Estrogen receptor beta (Homo sapiens) (UniProt Q92731) (assay: OT_ER_ERbERb_1440: Odyssey Thera (OT) 24-hour HEK293T Protein-Complementation Assay for Estrogen Receptor-beta/-beta Homodimer (AID 2283380);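 also: scored as signal increase over DMSO baseline for both agonists and antagonists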).
Procedure, shortened: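 HEK293T cells stably expressing ER beta LBD (aa 310-547) homodimer fragment-complementation reporter, dosed 24 h. Cells formaldehyde-fixed, Draq5-stained; gain in nuclear (agonist) or nuclear plus cytoplasmic (antagonist) fluorescence versus DMSO read by laser scanning cytometry.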

Chain of Estrogen receptor beta (Homo sapiens) (Q92731 whole entry, looked up, the tested form may be a part): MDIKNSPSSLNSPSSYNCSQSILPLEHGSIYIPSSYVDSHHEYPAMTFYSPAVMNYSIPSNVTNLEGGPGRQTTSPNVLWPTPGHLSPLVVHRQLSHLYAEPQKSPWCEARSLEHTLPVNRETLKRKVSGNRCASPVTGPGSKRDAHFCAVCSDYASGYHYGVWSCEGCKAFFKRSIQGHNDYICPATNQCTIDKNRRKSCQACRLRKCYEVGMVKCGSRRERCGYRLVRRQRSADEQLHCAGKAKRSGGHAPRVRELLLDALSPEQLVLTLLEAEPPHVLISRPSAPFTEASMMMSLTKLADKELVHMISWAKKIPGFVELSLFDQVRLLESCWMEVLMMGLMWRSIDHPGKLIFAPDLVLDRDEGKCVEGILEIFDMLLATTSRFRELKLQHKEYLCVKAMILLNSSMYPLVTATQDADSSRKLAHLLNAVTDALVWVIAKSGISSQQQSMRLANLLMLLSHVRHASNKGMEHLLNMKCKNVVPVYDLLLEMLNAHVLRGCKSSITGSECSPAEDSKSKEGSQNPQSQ

outcome, inactive:
CCCCCCCC[N+](C)(CCCCCCCC)CCCCCCCC
OC1CCCC1
C=C1C2CCC(C2)C1(C)C (stereo not drawn)
O=C1CCCC1
CCCCCCCC/C=C\CCCCCCCC(=O)O
O=C(c1ccccc1)C1CCC1
CC(C)c1ccc2cc(C(C)C)ccc2c1
CC(C)(C)c1ccc(N)cc1
CO[Si](OC)(OC)c1ccccc1
CC=C1CC2C=CC1C2 (stereo not drawn)
CNC(=S)NN
c1c[nH]cn1
C=CC(=O)NC(C)(C)CS(=O)(=O)O
CC1=CC[C@H]2C[C@@H]1C2(C)C
NC(=O)c1ccccc1O
CCOC(=O)Cc1cccc2ccccc12
CCCCC(CC)CCC(CC(C)C)OS(=O)(=O)O (stereo not drawn)

AC50, active:
CC(C)(C)c1ccc(OC(=O)c2ccccc2O)cc1 32 µM

What follows are compounds tested against Estrogen receptor (Homo sapiens) (UniProt P03372) (assay: OT_ERa_GFPERaERE_0480: Odyssey Thera (OT) 8-hour HeLa Transcription Induction Assay for Estrogen Receptor (AID 2283381; active = hit-call score of the fitted dose curve at least 0.9, where 1 is the maximum; inactive = score below 0.9)).
Procedure, shortened: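 Fluorescence microscopy with high-content image analysis measures ERE-driven GFP induction in HeLa cells at 8 h post-dose. Increases fitted against DMSO baseline.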

Chain of Estrogen receptor (Homo sapiens) (P03372 whole entry, looked up): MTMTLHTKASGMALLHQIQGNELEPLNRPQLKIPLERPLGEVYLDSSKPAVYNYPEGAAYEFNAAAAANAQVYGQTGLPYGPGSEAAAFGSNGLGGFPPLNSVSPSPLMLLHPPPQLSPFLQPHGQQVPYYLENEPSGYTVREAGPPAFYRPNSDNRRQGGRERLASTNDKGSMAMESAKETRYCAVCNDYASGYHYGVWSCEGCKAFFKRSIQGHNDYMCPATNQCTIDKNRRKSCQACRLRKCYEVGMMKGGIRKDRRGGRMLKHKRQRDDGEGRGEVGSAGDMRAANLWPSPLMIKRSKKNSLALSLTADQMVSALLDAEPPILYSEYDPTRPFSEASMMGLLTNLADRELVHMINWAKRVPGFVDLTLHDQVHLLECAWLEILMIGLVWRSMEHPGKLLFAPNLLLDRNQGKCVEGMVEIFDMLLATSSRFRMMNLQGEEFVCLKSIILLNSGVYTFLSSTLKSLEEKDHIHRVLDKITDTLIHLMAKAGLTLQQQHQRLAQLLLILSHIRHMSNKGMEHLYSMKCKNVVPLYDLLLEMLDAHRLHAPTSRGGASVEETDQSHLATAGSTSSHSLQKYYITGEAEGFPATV

outcome, inactive:
CCCCCCCC[N+](C)(CCCCCCCC)CCCCCCCC
Cc1ccc(C(C)(C)C)cc1
OC1CCCC1
C=C1C2CCC(C2)C1(C)C (stereo not drawn)
CC(C)C1=CC2=CC[C@@H]3[C@](C)(CCC[C@@]3(C)C(=O)O)[C@H]2CC1
CCN(CCC#N)c1ccc(N=Nc2c(Cl)cc([N+](=O)[O-])cc2Cl)cc1
CCCCCCCC/C=C\CCCCCCCC(=O)O
CCCCCCCCCCOS(=O)(=O)O
O=C(c1ccccc1)C1CCC1
CC(C)c1ccc2cc(C(C)C)ccc2c1
CC(C)(C)c1ccc(N)cc1
CO[Si](OC)(OC)c1ccccc1
CC=C1CC2C=CC1C2 (stereo not drawn)
CNC(=S)NN
c1c[nH]cn1
Cc1cc(C)c(C)cc1C
CC(C)c1ccc2c(C(C)C)cc(C(C)C)c(S(=O)(=O)O)c2c1
C1CN(SSN2CCOCC2)CCO1
C=CC(=O)NC(C)(C)CS(=O)(=O)O
NC(=O)c1ccccc1O
CC(C)(C)c1ccc(OC(=O)c2ccccc2O)cc1
CCOC(=O)Cc1cccc2ccccc12
CCCCC(CC)CCC(CC(C)C)OS(=O)(=O)O (stereo not drawn)

AC50, active:
O=C1CCCC1 48.4 µM
CC1=CC[C@H]2C[C@@H]1C2(C)C 93.4 µM
